Assay [1] can be described thus: inhibitors of TNFa-induced NFkB p65 translocation, primary screen, imaging, HUVEC, MLSMR starter and 10KST1 sets (AID 438;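 active means inhibition above 20% together with a positive visual image hit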;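 further: compound added about 3h40 before a 20 min TNFalpha stimulation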;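 on inhibition: signal is the nuclear over cytoplasmic p65 intensity ratio per well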). The note with it: HUVEC TNFa-induced p65 nuclear translocation; cell count: measured here: nuclei count (cytotoxicity indicator), at 2.08 µM; inhibition: at 2 µM, stronger effect = higher value, 0% TNFa-plus-vehicle, 100% no-TNFa wells.
The nature of assay [2]: reduction of polyQ htt aggregates in cells – imaging, exon1htt(103Q)mCFP cells, high-content imaging, primary screen (AID 483;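 active means visual image review flags a hit and inhibition of aggregation exceeds 20%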;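 further: compound exposure lasted 3 days before fixation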;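 on nuclei count: percent of the per-plate median nuclei count of sample wells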). The following applies: exon1htt(103Q)mCFP cell line, aggregate imaging, at 2 µM; inhibition of aggregation: stronger effect = higher value; nuclei count: measured here: cell count, toxicity.
Assay [3] is described as follows: endothelial E-selectin expression blockers – imaging, HUVEC, immunofluorescence, MLSMR starter and 10KST1 sets, primary screen (AID 487;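 active means visually confirmed hit in the image check and inhibition above 20%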;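 on inhibition: signal is fraction of cell area covered by stained E-selectin grains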;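 on nuclei count: 100% = median nuclei count of all wells on the same plate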). The note with it: HUVEC TNFalpha-induced E-selectin immunofluorescence imaging, at 2 µM; inhibition: stronger effect = higher value; nuclei count: measured here: cell number, toxicity.
The nature of assay [4]: Primary imaging screen for DUSP6 inhibitors that restore phospho-Erk in transfected HeLa cells, chemical complementation (AID 609;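 active means compounds giving at least 50% inhibition in the cell-based MKP-3 phosphatase rescue imaging test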;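 on inhibition: phospho-Erk level distribution per well compared with pooled transfected vehicle control wells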). The following applies: HeLa MKP-3 transfected, phospho-Erk imaging KS statistic, at 10 µM, cells stimulated with TPA for 15 min.
The target of assay [5] is Dual specificity protein phosphatase 6 (Homo sapiens) (UniProt Q16828). Described as above. The following applies: HeLa MKP-3 transfected, phospho-Erk imaging KS statistic; at 10 µM; stronger effect = higher value; cells stimulated with TPA for 15 min.
Assay [6] concerns the target Voltage-gated potassium channel subunit beta-2 (Rattus norvegicus) (UniProt P62483). The assay can be described thus: inhibitors of rat Kvbeta2 reductase activity – biochemical, NADPH fluorescence, primary screen (AID 622;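 active means fluorescence slope higher than the sample average by over 3 SD, cut at about -0.22 in these data, passing the limit was not always enough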;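 further: slope of raw intensity against log time taken from 70 to 1610 s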). The note with it: recombinant KvBeta, 4-cyanobenzaldehyde reduction, at 10 µM, stronger effect = higher value.
Assay [7] shares this target. The assay can be described thus: enhancers of rat Kvbeta2 NADPH turnover – biochemical, NADPH fluorescence, primary screen (AID 623;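 active means NADPH fluorescence slope more negative than the mean of all samples by about 3 SD, 99.7% confidence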;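 further: fluorescence intensity change per second fitted from 20 to 320 s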). The following applies: Recombinant KvBeta, NADPH fluorescence decrease slope, 10 min; at 10 µM; stronger effect = lower value.
Assay [8] has as its target Alpha-2C adrenergic receptor (Homo sapiens) (UniProt P18825). The assay can be described thus: compounds altering alpha2C-coupled GIRK flux – cell-based, HEK293 alpha2C/GIRK1/2, thallium flux, primary screen (AID 624;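 active means fluorescence slope after compound addition differing from the mean of all screened samples at 99.7% confidence, in either direction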;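 further: slope of fluorescence ratio to pre-addition baseline per second over 15 to 24 s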). The note with it: thallium flux BTC fluorescence, at 10 µM, actives lie on both sides.
The nature of assay [9]: inhibitors of larval lipid processing in zebrafish, primary screen, whole organism, PED6 fluorescence, gall bladder and intestine (AID 686;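 active means a full or partial loss of lipid-probe fluorescence in the fish gall bladder, intestine or both, judged by eye; inactive means no fluorescence loss, or compound toxic to the fish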;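 further: larvae 5 to 7 days old with five fish per well; signal comes from phospholipase A2 cleavage of quenched PED6 carried via bile; overnight exposure to compound and PED6 before scoring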). The following applies: Zebrafish larvae PED6 lipid processing, fluorescence scoring; screened at 20 µM (by protocol).
A short description of assay [10]: loss of swimming-algae plug formation – whole organism, Chlamydomonas reinhardtii, WT vs cilia-less mutant, absorbance, 96-well, primary screen (AID 463189).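 Further: 0% = wild type cc124 cells in DMSO and 100% = ciliumless bld1 mutant cells.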 The following applies: Chlamydomonas reinhardtii gravitaxis, OD600 absorbance, 2 days; at 10 µM; stronger effect = higher value.
Assay [11] is described as follows: blockers of RIG-like receptor reporter activation – cell-based, Sendai virus stimulus, luciferase, 10K MLSCN set, TLR/RLR signaling modifier project, primary screen (AID 602276;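 active means inhibition at or above 50% at 10 µM; inactive means inhibition below 50%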;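 further: firefly luciferase from ISG56 promoter only with Renilla not read in this screen; 0% = Sendai virus plus DMSO and 100% = medium plus DMSO without virus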). The following applies: HEK293 RL24 IRF3 luciferase reporter, at 10 µM, stronger effect = higher value. A general note: In a reporter assay the amount or activity of a reporter protein is the signal.

Assay [12] can be described thus: TLR3 IRF3 reporter activation blockers – cell-based, poly I:C stimulus, luciferase, 10K MLSCN set, primary screen (AID 602277;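 active means inhibition of the reporter signal at or above 50%; inactive means inhibition below 50%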). The following applies: HEK293-TLR3 RL24 IRF3 luciferase reporter, at 10 µM, stronger effect = higher value.
The mark [13] stands for this setting: measured here: cell density z-score.
The mark [14] stands for this setting: measured here: nuclear c-Myc green intensity z-score.
[15] abbreviates: measured here: nuclear pErk red intensity z-score, stronger effect = higher value.

Molecules are shown by their SMILES. “And” between values parts separate entries of the source, which are not always exact repeats. Equal entries are not always repeated. The source holds several records for some structures; these can differ, active in one and inactive in another. The source made the active and inactive calls.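 How the source made its calls, unless noted: active means inhibition at or above 50% relative to wild type and mutant plate controls; inactive means inhibition below 50%.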

Sequence of Voltage-gated potassium channel subunit beta-2 (Rattus norvegicus) (P62483 whole entry, looked up): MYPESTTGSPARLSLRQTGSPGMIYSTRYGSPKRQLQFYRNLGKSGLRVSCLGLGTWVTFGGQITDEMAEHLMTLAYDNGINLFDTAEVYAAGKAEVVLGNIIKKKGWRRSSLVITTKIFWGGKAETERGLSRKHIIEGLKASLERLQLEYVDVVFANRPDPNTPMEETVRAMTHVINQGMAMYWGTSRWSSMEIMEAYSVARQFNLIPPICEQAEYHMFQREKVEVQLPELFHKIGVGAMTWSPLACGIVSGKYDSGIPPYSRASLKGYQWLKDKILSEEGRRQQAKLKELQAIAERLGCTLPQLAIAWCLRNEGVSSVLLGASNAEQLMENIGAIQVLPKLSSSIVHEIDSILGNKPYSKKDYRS
Sequence of Alpha-2C adrenergic receptor (Homo sapiens) (P18825 whole entry, looked up): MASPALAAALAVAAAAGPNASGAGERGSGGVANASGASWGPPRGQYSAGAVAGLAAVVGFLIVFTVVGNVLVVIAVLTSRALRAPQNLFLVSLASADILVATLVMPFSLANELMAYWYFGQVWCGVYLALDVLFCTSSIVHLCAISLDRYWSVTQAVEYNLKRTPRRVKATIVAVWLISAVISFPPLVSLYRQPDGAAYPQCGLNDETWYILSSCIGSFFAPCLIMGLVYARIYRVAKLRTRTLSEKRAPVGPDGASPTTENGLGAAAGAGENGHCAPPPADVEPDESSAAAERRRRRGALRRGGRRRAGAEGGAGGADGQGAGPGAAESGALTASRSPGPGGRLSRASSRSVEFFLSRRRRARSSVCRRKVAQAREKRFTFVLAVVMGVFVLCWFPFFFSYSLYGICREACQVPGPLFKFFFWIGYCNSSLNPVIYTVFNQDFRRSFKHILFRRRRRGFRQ
Sequence of Dual specificity protein phosphatase 6 (Homo sapiens) (Q16828 whole entry, looked up): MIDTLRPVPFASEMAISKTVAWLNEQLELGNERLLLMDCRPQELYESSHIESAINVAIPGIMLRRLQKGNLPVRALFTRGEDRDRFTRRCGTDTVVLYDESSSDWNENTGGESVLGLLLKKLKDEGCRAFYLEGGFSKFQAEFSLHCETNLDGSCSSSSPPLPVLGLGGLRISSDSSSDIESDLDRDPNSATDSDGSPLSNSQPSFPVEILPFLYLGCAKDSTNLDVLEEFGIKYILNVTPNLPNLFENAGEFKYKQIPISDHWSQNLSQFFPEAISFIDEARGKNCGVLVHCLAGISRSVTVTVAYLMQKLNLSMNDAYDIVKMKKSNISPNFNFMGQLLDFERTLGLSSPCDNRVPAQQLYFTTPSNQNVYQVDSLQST

Regarding `CCOc1ccc(CSC(CC(=O)O)C(=O)O)cc1` (configuration not stated), the cell count in assay [1] came out at 670. Moreover, the inhibition in assay [1] is -12.9% (inactive); in [3], -17.6% (inactive); in assay [5], -6.86% (inactive); in assay [10], 2.66% (inactive); in assay [11], 13.1% (inactive); in assay [12], 29.3% (inactive). Moreover, the inhibition of aggregation in assay [2] was 18.1% (inactive). Further, the nuclei count is 98.8% in assay [2] and 137% in assay [3]. In addition, the z-score in assay [4] (setting [13]) is -0.325; in [4] (setting [14]) it was -0.101; in assay [4] (setting [15]), 1.94. For the same molecule, in [6], the fluorescence slope is -0.356 (inactive). Also, in assay [7], the NADPH fluorescence slope is -2.7e-05 (inactive). Moreover, the slope in [8] is 0.00455 (inactive). For the same molecule, in [9], the molecule was classed as inactive.
On to `CCC(=O)c1ccc(O)cc1`, for which, in assay [1], the cell count is 663. Besides, the inhibition in assay [1] is 0.5% (inactive); in assay [3], -19.7% (inactive); in [5], 19% (inactive); in assay [10], -6.67% (inactive); in [11] it was 13.6% (inactive); in assay [12], 5.36% (inactive). The inhibition of aggregation in [2] is -14% (inactive). The nuclei count in assay [2] was found to be 101%; in assay [3], 118%. In addition, the z-score in assay [4] (setting [13]) was -0.298; in [4] (setting [14]), -0.183; in [4] (setting [15]) it was 0.759. Besides, the fluorescence slope in [6] is -0.496 (inactive). Besides, the NADPH fluorescence slope in assay [7] was 8.5e-06 (inactive). For the same molecule, in [8], the slope was 0.00491 (inactive). Also, the call in [9] was inactive.
Turning to `COc1ccc(OC)c(C2C(C#N)=C(N)Oc3cc(C)[nH]c(=O)c32)c1` (configuration not stated), the cell count in assay [1] came to 544. Also, the inhibition in assay [1] was -31.7% (inactive); in assay [3] it was -48.5% (inactive); in assay [5] it was -7.86% (inactive); in assay [10] it was 15.7% (inactive); in assay [11] it was 13.1% (inactive); in assay [12] it was -12.4% (inactive). Moreover, the inhibition of aggregation in assay [2] was 19.9% (inactive). Moreover, the nuclei count amounted to 88.9% in assay [2] and 122% in assay [3]. Further, the values for the z-score in [4] (setting [13]), in assay [4] (setting [14]) and in assay [4] (setting [15]) were -0.908, -1.31 and -0.529, respectively. In addition, in [6], the fluorescence slope is -0.536 (inactive). Besides, in assay [7], the NADPH fluorescence slope was -5e-05 (inactive). In addition, the slope in assay [8] was 0.00618 (inactive). In addition, the molecule was classed as inactive in [9].
As to `CCOC(=O)[C@H](CCc1ccccc1)N[C@@H](C)C(=O)N1CCC[C@H]1C(=O)O`, the cell count in assay [1] amounted to 512. Further, the inhibition was -1.7% (inactive) in assay [1]; -7.9% (inactive) in assay [3]; 11.3% (inactive) in assay [5]; 34.1% (inactive) in [10]; 9.18% (inactive) in [11]; 28.5% (inactive) in [12]. In assay [2], the inhibition of aggregation was -27.5% (inactive). For the same molecule, the figures for the nuclei count in assay [2] and in assay [3] were 76.9% and 112%, respectively. Besides, the z-score was 1.2 in assay [4] (setting [13]), 0.592 in assay [4] (setting [14]) and -0.0475 in assay [4] (setting [15]). Further, the fluorescence slope in assay [6] is -0.554 (inactive). For the same molecule, the NADPH fluorescence slope in assay [7] is -1.6e-05 (inactive). For the same molecule, the slope in assay [8] was 0.00627 (inactive). Further, the call in [9] was inactive.
As to `OCCN1CCN(CCCN2c3ccccc3Sc3ccc(C(F)(F)F)cc32)CC1`, the cell count in assay [1] is 606. Besides, the inhibition in assay [1] is 2% (inactive); in assay [3], -56.8% (inactive); in [5], -10.4% (inactive); in assay [10] it was -10.6% (inactive) and 145% (active); in [11], 12.2% (inactive); in assay [12], 58.3% (active). Further, the inhibition of aggregation in assay [2] is 4.9% (inactive). Also, the nuclei count in assay [2] amounted to 91.7%; in assay [3], 127%. The values for the z-score in assay [4] (setting [13]), in [4] (setting [14]) and in [4] (setting [15]) were 0.204, 0.276 and 0.714, respectively. Further, the fluorescence slope in [6] was -0.544 (inactive). For the same molecule, the NADPH fluorescence slope in assay [7] was -5.6e-05 (inactive). Further, in [8], the slope was 0.00393 (inactive). The outcome in assay [9] is “active; no signal in intestine only”.
With `Cc1cc(-c2ccccc2)nnc1NCCN1CCOCC1`, the cell count in assay [1] was 674. The inhibition is 5.8% (inactive) in assay [1]; -64.4% (inactive) in assay [3]; 25.7% (inactive) in [5]; 15.7% (inactive) in assay [10]; 13.3% (inactive) in assay [11]; 33.7% (inactive) in [12]. In addition, the inhibition of aggregation in [2] was -29.4% (inactive). The nuclei count in assay [2] was 99.9%; in assay [3] it was 119%. Also, the z-score stood at 0.561 in assay [4] (setting [13]), 0.88 in assay [4] (setting [14]) and 0.22 in assay [4] (setting [15]). Also, the fluorescence slope in assay [6] was -0.472 (inactive). Further, the NADPH fluorescence slope in assay [7] is -2e-05 (inactive). Moreover, the slope in assay [8] was 0.00515 (inactive). The molecule was called inactive in assay [9].

Broadly, the inhibition is the relative decrease from the control value, in per cent.

Source of the values: PubChem BioAssay.
